Results filed as inconclusive are left out. Unmarked numbers belong to inactive results. Calls follow the shape of the dose curve; as a rule, active = well fitted cell-killing curve with a large enough effect in the repeat runs; inconclusive = weak or mixed curves, or effect the other way; inactive = flat fitted curve, though single readings scatter.
% is scaled to controls: 0 for no effect and ±100 for the full control effect.

The nature of this assay: qHTS RealTime-Glo MT Cell Viability Assay in HEK293 cells - 40 hour (AID 1224874). Also: nearly all actives have a fitted effect of over 50% in size. To be noted: RealTime-Glo luminescence; max response: stronger effect = lower value. From the text: U.S. Tox21 Program National Center for Advancing Translational Sciences [NCATS] NIH Chemical Genomics Center [NCGC] U.S. Environmental Protection Agency [EPA] National Institutes of Environmental Health Sciences [NIEHS] National Toxicology Program [NTP] U.S. Food and Drug Administration [FDA] Tox21 Assay Overview: Measure of cell viability is critical in the cell-base assay. Analysis of cell viability is necessary for the characterization of cell responses to cytotoxic drugs and environmental stress. A RealTime-Glo MT Cell Viability Assay to monitor cell viability in real time of continues cell culture during 40 hours of compound treatment was used to screen Tox21 10K library compounds in Hek293 cells. The RealTime-Glo MT Cell Viability Assay is a nonlytic, homogeneous, bioluminescent method to measure cell viability in real time using a simple, plate-based method. The assay involves adding NanoLuc luciferase and a cell-permeant prosubstrate to cells in culture. Viable cells reduce the proprietary prosubstrate to generate a substrate for NanoLuc luciferase. This substrate diffuses from cells into the surrounding culture medium, where it is rapidly used by the NanoLuc Enzyme to produce a luminescent signal. The signal correlates with the number of viable cells, making the assay well suited for cytotoxicity studies.
Tox21 Assay Protocol Summary: The mixture of Hek293 cell suspension and reagents were dispensed at 600cells/6 ul/well in 1536-well tissue culture treated black solid bottom plates using a Multidrop dispenser. After the assay plates were incubated at a 37 C/5% CO2 incubator for 5 hours, 23 nL of compounds dissolved in DMSO, positive and negative controls was transferred to the assay plate by a pintool work station. The plates were incubated at 37 C for 40 hours. The luminescence intensity were measured at 0h, 8h, 16h, 24h, 32h and 40h time points using ViewLux plate reader during compound treatment.
Background: In qHTS, concentration-response curves come from the screen itself.
Take `Cc1cccc(C)c1NC(=O)c1cc(S(N)(=O)=O)c(Cl)cc1O`: the max response was 1.94%.
As for `CC(C)(O)CCc1ccccc1`, the max response is -8.47%.
For `CCN(CC)c1cccc(O)c1` the value was 7.38%.
For `CCCCCCCCCCCCCOS(=O)(=O)O` the value was -4.56%.
For `CC1CCCC(=O)C1=O` (stereo not given) the value was 4.99%; for `CC(C)(C)S`, -0.0448%; for `O=C(O)c1cccc(Oc2ccccc2)c1`, -1.97%.
Turning to `CC[C@H]1OC(=O)[C@H](C)[C@@H](O[C@H]2C[C@@](C)(OC)[C@@H](O)[C@H](C)O2)[C@H](C)[C@@H](O[C@@H]2O[C@H](C)C[C@H](N(C)C)[C@H]2O)[C@](C)(O)C[C@@H](C)/C(=N\OCOCCOC)[C@H](C)[C@@H](O)[C@]1(C)O`, the max response is -15%.
With `CC(=O)OCC(C)C` the figure was 1.5%; with `CC(C)(C(=O)c1cccnc1)c1cccnc1`, 6.53%; with `O=C(Nc1ccc(C(=O)O)c(O)c1)c1ccccc1`, 8.29%.
For `CCCCCCC(O)CCCCCCCCCCC(=O)OC` (stereo not given), the max response is -16.2%.
With `CCCCCCCCCCCC(=O)OCC(O)CO` (stereo not given) the figure was 6.6%; with `O=C(O)/C=C/c1ccc(O)c(O)c1`, -2.68%.
For `O=P(O)(O)Oc1ccccc1` the value was 12.9%; for `O=c1[nH]c2cc(C(F)(F)F)c(N3CCOCC3)cc2n(CP(=O)(O)O)c1=O`, 8.28%; for `CC(=O)C(=O)CC(C)C`, 9.63%.
For the compound `C=CCOC(=O)COCCC(C)C`, the max response is -1.87%.
For `CN=C(N)NC(=O)Nc1c(C)cccc1C` the value was 5.93%; for `CCCCCCC(CO)CCCC` (stereo not given), 4.35%.
Take `CC(=O)NNC(C)=O`: the max response is 0.186%.
With `O=S(=O)(Cl)c1c(Cl)cccc1Cl` the figure was -11.9%.
With `C=C(C)C(=O)OCCC(F)(F)C(F)(F)C(F)(F)C(F)(F)C(F)(F)C(F)(F)F` the figure was 0.419%; with `CCN(CC)CCNC(=O)c1cc(Cl)c(N)cc1OC`, -5.88%; with `O=C1[C@@H]2[C@H]3CC[C@H](C3)[C@@H]2C(=O)N1CCCCN1CCN(c2ncccn2)CC1`, -0.051%.
With `CCO[Si](C)(CCCOCC1CO1)OCC` (stereo not given) the figure was 13.3%; with `COc1ccc(C(=O)NCc2ccc(OCCN(C)C)cc2)cc1OC`, 2.93%.
`COC1CCC=CO1` (stereo not given): the max response was 9.69%.
With `CC(C)C(=O)OCCOc1ccccc1` the figure was 2.62%; with `CC1CCCO1` (stereo not given), 5.81%; with `SCCc1cnccn1`, 10.1%.
For `c1ccc2sc(SSc3nc4ccccc4s3)nc2c1` the value was 15.6%; for `CCCCCCCC/C=C\CCCCCCCC(=O)OCCO`, -0.425%; for `COC(C)(C)OC`, 15.9%.
For `Nc1ccc(S(=O)(=O)NCc2ccccc2)cc1` the value was -2.82%.
Turning to `ClC1=C(Cl)C1(Cl)Cl`, the max response was -7.96%.
With `Nc1ccn([C@H]2CS[C@@H](CO)O2)c(=O)n1` the figure was -7.77%.
For `Nc1nc(-c2ccc([N+](=O)[O-])cc2)cs1` the value was -14.1%; for `CCCCOC(=O)CCCCC(=O)OCCCC`, 0.321%; for `CC(=O)OCC(=O)[C@@]1(OC(C)=O)[C@@H](C)C[C@H]2[C@@H]3C[C@H](F)C4=CC(=O)C=C[C@]4(C)[C@@]3(F)[C@@H](O)C[C@@]21C`, -24.6%.
